# A number with no mark means an inactive call. Records with an inconclusive call do not appear. A call without a number means that no potency is given here. Activity calls are given as the source filed them. Unless noted, calls come from the whole dose curve; as a rule, active = well fitted curve in the direction sought with a large enough effect in the repeat runs; inconclusive = weak or mixed curves; inactive = no such curve, though single readings can be large; an effect the other way counts as inactive or inconclusive.
# Columns and labels:
# [1] = qHTS assay to identify small molecule phospholipidosis (PLD) inducers (AID 1259344; active = well fitted curve in the direction sought with a large enough effect; an effect the other way counts as inactive or inconclusive)
# Procedure, shortened: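 Phospholipid accumulation was scored by imaging: fixed, Hoechst-counterstained HepG2 cells stained with LipidTOX Red after 24 h compound exposure at 37 C. Read-outs were pit count and pit intensity per well or per cell, with amiodarone and DMSO controls.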
# [2] = qHTS assay to identify small molecule HDAC inhibitors (AID 1259364);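 note: wild-type HCT-116 cells with endogenous class I/II HDAC activity; top concentration of the series differs between compounds; nearly all actives have a fitted effect of over 45% in size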
# Procedure, shortened: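 Screening used wild-type human colon HCT-116 cells incubated overnight, dosed with compounds for 2 hours, and assayed with a homogeneous luminogenic HDAC I/II reagent for 30 minutes at room temperature.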
# [3] = qHTS assay to identify small molecule HDAC inhibitors - cell viability counter screen (AID 1259365); note: series mostly up to about 92 µM; nearly all actives have a fitted effect of over 50% in size
# Procedure, shortened: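 HCT-116 wild-type, overnight attachment; 2hr drug exposure, 37C; CellTiter-Glo luminescent ATP readout after 30min RT.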
# [4] = qHTS assay to identify small molecule agonists of the sonic hedgehog signaling (Shh) pathway - cell viability counter screen (AID 1259366); note: nearly all actives have a fitted effect of over 50% in size; note: potency is the fitted concentration of half-maximal effect
# Procedure, shortened: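 Compounds in DMSO were pin-transferred onto 3T3 Gli1-Luc cells that had settled 4hr; plates then stood 24hr at 37C and 5% CO2. One hour before the end, CellTiter-Fluor was added and fluorescence recorded.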
# [5] = qHTS assay to identify small molecule antagonists of the sonic hedgehog signaling (Shh) pathway - cell viability counter screen (AID 1259367); note: nearly all actives have a fitted effect of over 55% in size; note: potency is the fitted concentration of half-maximal effect
# Procedure, shortened: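 Viability was read by CellTiter-Fluor fluorescence in the same wells, reagent added 23 hr into compound treatment and incubated 1 hr at 37C. The 3T3 Gli1-Luc reporter cells (2,000/well) received conditioned medium after compound and ran 24 hr.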
# [6] = qHTS assay to identify small molecule agonists of the sonic hedgehog signaling (Shh) pathway (AID 1259368; calls by dose curve; note: nearly all actives have a fitted effect of over 15% in size; note: potency is the fitted concentration of half-maximal effect)
# Procedure, shortened: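 Hedgehog pathway agonism scored by increased firefly luciferase luminescence in 3T3Gli1-Luc cells treated 24 hr at 37 C; detection used a 30 min room-temperature reagent incubation.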
# [7] = qHTS assay to identify small molecule antagonists of the sonic hedgehog signaling (Shh) pathway (AID 1259369; calls by dose curve; note: nearly all actives have a fitted effect of over 45% in size; note: potency is the fitted concentration of half-maximal effect)
# Procedure, shortened: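 NIH/3T3 stable Gli1-Luc clone, 2,000 cells/well, 4hr settle; cpd + conditioned medium 24hr; Luc reagent 30min RT; luminescence.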
# [8] = molecular target: Estrogen receptor beta (Homo sapiens) (UniProt Q92731); assay: qHTS assay to identify small molecule agonists of the estrogen receptor beta (ER-beta) signaling pathway (AID 1259377; active = well fitted activation curve with a large enough effect in the signal ratio in the repeat runs, not every such curve was filed as active; the % refers to the signal ratio)
# Estrogen receptor beta (Homo sapiens), sequence (Q92731 whole entry, looked up): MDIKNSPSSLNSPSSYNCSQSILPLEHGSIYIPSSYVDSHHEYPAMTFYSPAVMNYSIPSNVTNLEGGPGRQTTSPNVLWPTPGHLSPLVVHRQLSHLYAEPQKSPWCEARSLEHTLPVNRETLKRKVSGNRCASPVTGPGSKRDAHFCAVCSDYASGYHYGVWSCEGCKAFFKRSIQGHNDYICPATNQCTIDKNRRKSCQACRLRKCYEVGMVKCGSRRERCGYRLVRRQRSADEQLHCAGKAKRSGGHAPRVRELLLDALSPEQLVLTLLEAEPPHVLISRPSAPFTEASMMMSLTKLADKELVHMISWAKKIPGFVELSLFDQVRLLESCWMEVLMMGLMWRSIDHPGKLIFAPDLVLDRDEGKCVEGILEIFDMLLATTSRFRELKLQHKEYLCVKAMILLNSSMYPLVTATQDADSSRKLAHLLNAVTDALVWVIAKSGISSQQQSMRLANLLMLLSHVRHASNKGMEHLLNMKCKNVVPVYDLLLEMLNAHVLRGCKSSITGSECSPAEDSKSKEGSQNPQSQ
# Procedure, shortened: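 qHTS in ER-beta-UAS-bla HEK293T cells: 6 hr settling, then 16 hr compound at 37C, then LiveBLAzer substrate 2 h at RT before fluorescence reading.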
# [9] = molecular target: Estrogen receptor beta (Homo sapiens) (UniProt Q92731); assay: qHTS assay to identify small molecule antagonists of the estrogen receptor beta (ER-beta) signaling pathway (AID 1259378; active = well fitted inhibition curve with a large enough effect in the signal ratio in the repeat runs, not every such curve was filed as active; the % refers to the signal ratio; note: potency is the fitted concentration of half-maximal effect)
# Procedure, shortened: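 Antagonist mode: compounds added to beta-lactamase reporter HEK293T ER-beta-UAS cells stimulated with E2 (1nM final), 16 hr at 37C. LiveBLAzer B/G FRET substrate, 2 hours room temperature, fluorescence read-out.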
# [10] = qHTS assay to identify small molecule agonists of the androgen receptor (AR) signaling pathway in the presence of an antagonist - cell viability counter screen (AID 1259379); note: nearly all actives have a fitted effect of over 25% in size; note: potency is the fitted concentration of half-maximal effect
# Procedure, shortened: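 MDA-kb2 viability measured by CellTiter-Fluor fluorescence in the same wells as the luciferase signal; nilutamide 3.0uM final; 15-point compound titration; 16 hr at 37C.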
# [11] = qHTS assay to identify small molecule agonists of the estrogen receptor beta (ER-beta) signaling pathway - cell viability counter screen (AID 1259380); note: nearly all actives have a fitted effect of over 30% in size; note: potency is the fitted concentration of half-maximal effect
# Procedure, shortened: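 Measured: luminescence from CellTiter-Glo after 30 min at room temperature, added to wells already read for the LiveBLAzer FRET reporter (2 hr substrate); ER-beta-UAS-bla HEK293T cells had 16 hr compound treatment at 37C, 5% CO2.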
# [12] = qHTS assay to identify small molecule antagonists of the estrogen receptor beta (ER-beta) signaling pathway - cell viability counter screen (AID 1259382); note: nearly all actives have a fitted effect of over 55% in size; note: potency is the fitted concentration of half-maximal effect
# Procedure, shortened: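 Readout: luminescence, CellTiter-Glo, same wells as bla assay. System: ER-beta-UAS-bla GripTite HEK293T, 2% charcoal-stripped FBS. Exposure: compounds plus 1nM 17-beta-estradiol, 16 hr, 37C.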
# [13] = molecular target: Estrogen receptor (Homo sapiens) (UniProt P03372); assay: qHTS assay to identify small molecule agonists of the estrogen receptor alpha (ER-alpha) signaling pathway in the presence of an antagonist (AID 1259383; calls by dose curve; note: top concentration of the series differs between compounds; nearly all actives have a fitted effect of over 15% in size)
# Estrogen receptor (Homo sapiens), sequence (P03372 whole entry, looked up): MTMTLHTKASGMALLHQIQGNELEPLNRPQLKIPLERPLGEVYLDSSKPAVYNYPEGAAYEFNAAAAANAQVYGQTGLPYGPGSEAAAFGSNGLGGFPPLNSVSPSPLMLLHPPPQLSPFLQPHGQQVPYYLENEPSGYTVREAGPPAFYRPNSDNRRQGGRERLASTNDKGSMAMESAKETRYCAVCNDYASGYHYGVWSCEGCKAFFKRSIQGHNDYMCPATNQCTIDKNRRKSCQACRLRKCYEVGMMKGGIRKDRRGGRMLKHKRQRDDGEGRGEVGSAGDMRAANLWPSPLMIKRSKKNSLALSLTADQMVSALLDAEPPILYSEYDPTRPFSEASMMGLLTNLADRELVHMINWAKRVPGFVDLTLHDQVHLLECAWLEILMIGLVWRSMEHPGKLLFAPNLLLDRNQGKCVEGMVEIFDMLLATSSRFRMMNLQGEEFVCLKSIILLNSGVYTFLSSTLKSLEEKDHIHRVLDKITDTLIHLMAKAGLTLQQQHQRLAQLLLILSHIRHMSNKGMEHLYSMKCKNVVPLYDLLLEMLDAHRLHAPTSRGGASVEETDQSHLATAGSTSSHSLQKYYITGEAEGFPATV
# Procedure, shortened: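 Quantitative HTS confirmation: compounds titrated at 15 concentrations onto estrogen-deprived VM7Luc4E2 cells carrying a four-ERE luciferase construct, with ICI-182,780 present at 10.0nM final. Signal is luminescence after 22hr exposure.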
# [14] = qHTS assay to identify small molecule agonists or antagonists of the thyroid stimulating hormone receptor (TSHR) signaling pathway - wild type cell line counter screen (AID 1259384; calls by dose curve)
# Procedure, shortened: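 Counter screen in untransfected Hek293: compounds (15-point titration, triplicate) plus phosphodiesterase inhibitor Ro20-1724 added after 18 h plating; 30 min RT. Intracellular cAMP via competitive d2/cryptate immunoassay, 1 h incubation.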
# [15] = molecular target: Thyrotropin receptor (Homo sapiens) (UniProt P16473); assay: qHTS assay to identify small molecule antagonists of the thyroid stimulating hormone receptor (TSHR) signaling pathway (AID 1259385; calls by dose curve; note: nearly all actives have a fitted effect of over 20% in size; note: potency is the fitted concentration of half-maximal effect)
# Thyrotropin receptor (Homo sapiens), sequence (P16473 whole entry, looked up): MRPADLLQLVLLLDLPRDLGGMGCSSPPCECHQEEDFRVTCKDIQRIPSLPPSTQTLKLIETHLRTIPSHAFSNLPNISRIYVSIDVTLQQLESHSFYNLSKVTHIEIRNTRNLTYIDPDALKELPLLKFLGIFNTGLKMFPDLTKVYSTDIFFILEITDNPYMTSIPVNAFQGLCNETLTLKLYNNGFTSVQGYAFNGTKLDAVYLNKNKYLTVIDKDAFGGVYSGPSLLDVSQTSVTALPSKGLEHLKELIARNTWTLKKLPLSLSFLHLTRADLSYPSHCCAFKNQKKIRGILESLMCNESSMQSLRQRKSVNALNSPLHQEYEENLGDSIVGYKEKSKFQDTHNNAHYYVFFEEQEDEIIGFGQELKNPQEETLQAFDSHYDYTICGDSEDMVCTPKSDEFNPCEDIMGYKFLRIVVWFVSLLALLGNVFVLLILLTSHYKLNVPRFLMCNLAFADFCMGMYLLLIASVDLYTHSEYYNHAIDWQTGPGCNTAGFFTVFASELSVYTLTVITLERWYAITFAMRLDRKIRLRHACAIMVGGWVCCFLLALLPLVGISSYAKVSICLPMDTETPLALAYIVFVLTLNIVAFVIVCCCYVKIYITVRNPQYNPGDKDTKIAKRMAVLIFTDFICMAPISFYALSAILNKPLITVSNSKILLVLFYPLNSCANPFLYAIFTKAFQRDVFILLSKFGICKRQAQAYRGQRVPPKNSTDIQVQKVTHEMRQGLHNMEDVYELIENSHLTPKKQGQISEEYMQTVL
# Procedure, shortened: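 Antagonist mode: compound-treated TSHR-expressing HEK293 cells were stimulated with 1.5 ng/mL TSH (final) in presence of Ro20-1724 for 30 min at RT. HTRF cAMP detection after 1 h; each compound tested at 15 concentrations, triplicate.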
# [16] = molecular target: Progesterone receptor (Homo sapiens) (UniProt P06401); assay: qHTS assay to identify small molecule antagonists of the progesterone receptor (PR) signaling pathway (AID 1346795; active = well fitted inhibition curve with a large enough effect in the signal ratio in the repeat runs, not every such curve was filed as active; the % refers to the signal ratio; note: potency is the fitted concentration of half-maximal effect)
# Progesterone receptor (Homo sapiens), sequence (P06401 whole entry, looked up): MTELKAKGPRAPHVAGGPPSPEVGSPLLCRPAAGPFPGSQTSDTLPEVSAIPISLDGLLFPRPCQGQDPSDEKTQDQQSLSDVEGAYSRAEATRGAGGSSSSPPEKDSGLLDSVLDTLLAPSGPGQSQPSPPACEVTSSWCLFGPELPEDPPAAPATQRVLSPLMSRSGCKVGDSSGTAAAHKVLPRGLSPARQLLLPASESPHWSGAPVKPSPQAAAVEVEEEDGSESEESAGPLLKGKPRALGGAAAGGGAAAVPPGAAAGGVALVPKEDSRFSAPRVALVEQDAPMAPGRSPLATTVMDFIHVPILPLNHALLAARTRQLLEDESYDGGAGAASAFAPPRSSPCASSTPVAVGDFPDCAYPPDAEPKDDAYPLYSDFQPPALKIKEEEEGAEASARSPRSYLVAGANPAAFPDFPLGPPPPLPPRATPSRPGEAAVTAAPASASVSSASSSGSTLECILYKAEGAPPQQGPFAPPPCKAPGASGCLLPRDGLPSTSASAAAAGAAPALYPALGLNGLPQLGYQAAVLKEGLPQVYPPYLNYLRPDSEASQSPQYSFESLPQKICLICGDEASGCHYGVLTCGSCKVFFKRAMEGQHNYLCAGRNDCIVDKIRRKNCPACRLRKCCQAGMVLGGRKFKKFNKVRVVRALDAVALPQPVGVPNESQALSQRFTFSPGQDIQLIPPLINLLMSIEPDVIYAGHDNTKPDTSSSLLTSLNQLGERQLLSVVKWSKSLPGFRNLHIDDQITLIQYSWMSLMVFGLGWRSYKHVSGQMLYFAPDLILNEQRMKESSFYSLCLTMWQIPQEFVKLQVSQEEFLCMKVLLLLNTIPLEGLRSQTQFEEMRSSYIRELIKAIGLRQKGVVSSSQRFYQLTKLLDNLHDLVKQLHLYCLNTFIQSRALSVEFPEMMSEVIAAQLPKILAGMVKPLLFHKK
# Procedure, shortened: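 Fluorescence intensity measured 2 hr after adding beta-lactamase FRET substrate to PR-UAS-bla HEK293T cells that had been co-treated 16 hr with compound and 1 nM R5020 (final concentration) in 2% charcoal-stripped FBS.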
# [17] = molecular target: Androgen receptor (Homo sapiens) (UniProt P10275); assay: qHTS assay to identify small molecule agonists of the androgen receptor (AR) signaling pathway in the presence of an antagonist (AID 1259381; calls by dose curve; note: nearly all actives have a fitted effect of over 15% in size)
# Androgen receptor (Homo sapiens), sequence (P10275 whole entry, looked up): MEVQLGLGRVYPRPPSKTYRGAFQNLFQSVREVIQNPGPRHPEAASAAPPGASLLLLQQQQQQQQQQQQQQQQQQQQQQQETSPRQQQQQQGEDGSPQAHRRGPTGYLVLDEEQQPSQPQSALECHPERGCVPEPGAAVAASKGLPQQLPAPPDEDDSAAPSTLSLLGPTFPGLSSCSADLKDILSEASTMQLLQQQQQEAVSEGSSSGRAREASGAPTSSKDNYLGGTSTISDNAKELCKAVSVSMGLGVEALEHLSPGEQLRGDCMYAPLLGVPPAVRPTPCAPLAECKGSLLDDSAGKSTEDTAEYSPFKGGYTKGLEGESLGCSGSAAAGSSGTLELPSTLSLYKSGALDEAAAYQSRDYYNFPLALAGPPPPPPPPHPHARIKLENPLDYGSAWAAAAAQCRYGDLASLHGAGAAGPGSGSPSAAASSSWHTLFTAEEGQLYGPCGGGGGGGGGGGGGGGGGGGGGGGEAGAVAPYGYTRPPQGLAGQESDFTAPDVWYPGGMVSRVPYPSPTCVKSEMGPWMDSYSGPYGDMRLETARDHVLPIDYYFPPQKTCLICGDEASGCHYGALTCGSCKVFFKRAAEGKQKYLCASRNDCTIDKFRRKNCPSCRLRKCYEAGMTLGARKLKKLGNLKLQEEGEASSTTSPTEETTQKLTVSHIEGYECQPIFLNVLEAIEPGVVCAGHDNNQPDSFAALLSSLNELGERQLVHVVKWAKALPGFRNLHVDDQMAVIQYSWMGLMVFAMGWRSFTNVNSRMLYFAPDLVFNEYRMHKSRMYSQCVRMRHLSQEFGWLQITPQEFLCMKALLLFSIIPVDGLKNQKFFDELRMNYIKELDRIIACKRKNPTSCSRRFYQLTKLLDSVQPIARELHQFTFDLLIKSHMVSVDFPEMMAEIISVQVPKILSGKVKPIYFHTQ
# Procedure, shortened: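 Luminescent ONE-Glo read, 30min at room temperature, follows 16hr compound exposure (15 concentrations) of MDA-kb2 cells at 37C, 0% CO2, with nilutamide added at 3.0uM final.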
# [18] = qHTS assay to identify small molecule agonists of the estrogen receptor alpha (ER-alpha) signaling pathway in the presence of an antagonist - cell viability counter screen (AID 1259386);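 note: cells exposed to compounds for 22 h at 37 °C before the viability read; nearly all actives have a fitted effect of over 30% in size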; note: potency is the fitted concentration of half-maximal effect
# Procedure, shortened: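 The test measures whether compounds kill ER-alpha reporter cells (VM7Luc4E2) under antagonist co-treatment (ICI-182,780, 10.0nM). Fluorescence from CellTiter-Fluor is read after a 22hr exposure.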
# [19] = molecular target: Progesterone receptor (Homo sapiens) (UniProt P06401); assay: qHTS assay to identify small molecule agonists of the progesterone receptor (PR) signaling pathway (AID 1346784; calls by dose curve; note: nearly all actives have a fitted effect of over 30% in size)
# Procedure, shortened: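 Fluorescence from LiveBLAzer B/G FRET substrate cleavage (2 hr, RT) reported PR activation in PR-UAS-bla HEK 293T cells treated 16 hr at 37C/5% CO2 with compounds; medium contained 2% charcoal-stripped FBS.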
# [20] = molecular target: Estrogen receptor (Homo sapiens) (UniProt P03372); assay: qHTS assay to identify small molecule antagonists of the estrogen receptor alpha (ER-alpha) signaling pathway using the BG1 cell line in the presence of 0.1 nM 17-beta-estradiol (AID 1259244); note: nearly all actives have a fitted effect of over 50% in size
# Procedure, shortened: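 Compounds were tested against 0.1 nM (final) 17beta-estradiol in VM7Luc4E2 cells, which express full-length ER-alpha and an ERE-luciferase reporter; luminescence was recorded following 22 h exposure.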
Compound,Potency [1],Potency [2],Potency [3],Potency [4],Potency [5],Potency [6],Potency [7],Potency [8],Potency [9],Potency [10],Potency [11],Potency [12],Potency [13],outcome [14],Potency [15],Potency [16],Potency [17],Potency [18],outcome [19],Potency [20]
CCCCNc1c(C(=O)OCC)c(C)nc2c1cnn2CC,inactive,inactive,inactive,inactive,inactive,inactive,0.0422 µM (active),inactive,inactive,inactive,inactive,inactive,inactive,inactive,inactive,26.6 µM (active),,,,
O=C(O)Cc1ccc(OCCNC[C@H](O)c2ccccc2)cc1,inactive,inactive,inactive,inactive,,,,,,inactive,inactive,inactive,inactive,inactive,inactive,,inactive,inactive,inactive,
C/C=C/C=N/NC(=O)c1ccncc1,inactive,inactive,inactive,,26.6 µM (active),inactive,inactive,inactive,,,inactive,,,inactive,,inactive,,inactive,inactive,
Cc1oc(-c2ccccc2)nc1CCOc1ccc(C[C@H](Nc2ccccc2C(=O)c2ccccc2)C(=O)O)cc1,,inactive,,43.3 µM (active),48.6 µM (active),inactive,,,27.3 µM (active),54.5 µM (active),27.3 µM (active),24.3 µM (active),inactive,inactive,inactive,,inactive,48.6 µM (active),,inactive
Nc1ncnc2c1ncn2[C@@H]1O[C@H](COP(=O)(O)O)[C@@H](O)[C@H]1O,inactive,inactive,,inactive,inactive,inactive,inactive,inactive,,inactive,26.6 µM (active),inactive,,inactive,inactive,inactive,,inactive,inactive,
COc1cc(C=C2CCC/C(=C\c3ccc(O)c(OC)c3)C2=O)ccc1O,inactive,inactive,inactive,,23.7 µM (active),26.6 µM (active),,,,26.6 µM (active),33.5 µM (active),,inactive,inactive,,6.68 µM (active),inactive,,,
O=C(Nc1ccc(Cl)cc1)Nc1ccc(Cl)c(C(F)(F)F)c1,inactive,inactive,inactive,inactive,,inactive,7.5 µM (active),inactive,7.5 µM (active),11.9 µM (active),13.3 µM (active),13.3 µM (active),inactive,inactive,26.6 µM (active),,,,,
Clc1ccccc1CN1CCc2sccc2C1,inactive,inactive,inactive,inactive,inactive,inactive,inactive,,,inactive,,inactive,,,,,,inactive,,
